Source: publication PMC7819943, “Rice protein-binding microarrays: a tool to detect cis-acting elements near promoter regions in rice”
Whole data set: some 68,000 sequences, median “fluorescence intensity (a.u.)” near 9,100, cut for the highest 2% near 16,000. This is one part of a sample in which the highest values are shown more often than they occur.

Target: OsWRKY34 (Oryza sativa, UniProt Q0JBA9 1-250)
Assay: protein-binding microarray (RPBM); PBS, 2% BSA, 51.3 ng/ul salmon testes DNA, 50 uM zinc acetate, 200 nM TF, 25 C, 1 h; high values mean tight binding
Details: protein: recombinant; tags: N-terminal polyhistidine and DsRed monomer fusion (pET32a); label: CyDye5-dUTP incorporated in the synthesized complementary strand; 3' TTTTT single-stranded linker to array surface; dsDNA, one strand shown
Method in brief: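 The binding signal for each feature is its fluorescence intensity in arbitrary units. An Axon 4000B scanner was used to read a custom Agilent array that had been made double-stranded with Cy5-dUTP primer extension, blocked with 2% BSA, incubated at 25 °C for 1 h with 200 nM protein in PBS, 2% BSA, salmon testes DNA and 50 µM zinc acetate, and washed. The protein was an N-terminal polyhistidine–DsRed transcription factor fusion from E. coli BL21-CodonPlus, purified on Ni–NTA.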

OsWRKY34, sequence (Q0JBA9 entry or part of it): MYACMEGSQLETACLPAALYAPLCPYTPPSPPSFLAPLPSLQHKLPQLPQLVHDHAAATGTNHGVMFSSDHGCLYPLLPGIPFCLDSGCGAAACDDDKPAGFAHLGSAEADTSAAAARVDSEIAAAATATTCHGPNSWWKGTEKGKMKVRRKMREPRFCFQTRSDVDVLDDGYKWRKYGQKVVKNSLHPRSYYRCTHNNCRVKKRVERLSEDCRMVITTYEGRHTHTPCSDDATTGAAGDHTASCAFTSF

Sequence	binding signal
CATTGTTCCTCACAGGATCAGGGGTGGAGAGTGAAGAGAGCGGAGTCACCTAGTGCAG	8070 fluorescence intensity (a.u.)
GATTTTTCTTTACATGTTCTTTTTCATCGATCTTTTGAGACGGAGTCACCTAGTGCAG	9460 fluorescence intensity (a.u.)
GGGGATTTTTGTACGCTCACGGCATTTTTTTTGTCAGCGACGGAGTCACCTAGTGCAG	17500 fluorescence intensity (a.u.)
AAGAAATCTTCCCTGTCCTACCTTTTCTTCTCACTGTATGCGGAGTCACCTAGTGCAG	8860 fluorescence intensity (a.u.)
AATGGATATCAGGATATGAAGCTCAAAGTTATCGGTTATTCGGAGTCACCTAGTGCAG	8240 fluorescence intensity (a.u.)
TTTCTCACTGTTATATTGTCTAATATCATCTTTCTCTTTTCGGAGTCACCTAGTGCAG	9880 fluorescence intensity (a.u.)
GTGTAGGAGTAGTTAGGGTTGTTGCTTGTTGGAGGGAAAACGGAGTCACCTAGTGCAG	9460 fluorescence intensity (a.u.)
TTGGGGTCGAGATATCCGGTTTTGTGGTTTAGGGTCATGTCGGAGTCACCTAGTGCAG	9090 fluorescence intensity (a.u.)
ATCGTTTGGGGTCATTTTCTGCGGTTTGGTGGTGTTGTGCCGGAGTCACCTAGTGCAG	11100 fluorescence intensity (a.u.)
ACATTTTAATTTGTAGGGAGAGGTACTATGGGCTTAACTTCGGAGTCACCTAGTGCAG	9750 fluorescence intensity (a.u.)
CCCTCCCCTCTGCTTCCGTTCCCTTGGGTTGGGTTGTGTTCGGAGTCACCTAGTGCAG	8480 fluorescence intensity (a.u.)
TTTTTTTCAATTCGTTTTTTTTTCATTTTTCATCGTCTTTCGGAGTCACCTAGTGCAG	8400 fluorescence intensity (a.u.)
GGTCATACTCTCTTCGTCCCATTTAATGTACAATCATGCTCGGAGTCACCTAGTGCAG	8860 fluorescence intensity (a.u.)
CCCGGCCGCTCTCTCCGGGTGGGGTGGTGGGTGGCAAGGGCGGAGTCACCTAGTGCAG	21100 fluorescence intensity (a.u.)
GATCGTTTCTATTCCTAATTCGTTTTCTTTATACTCCCTCCGGAGTCACCTAGTGCAG	11100 fluorescence intensity (a.u.)
CGCCCAAGCTAGCTAGTGGCCATTATCCCATGGATATTTCCGGAGTCACCTAGTGCAG	8280 fluorescence intensity (a.u.)
TAAAAAAGTCAACGGCGTTAAACATTTTGGGATGGAGGGACGGAGTCACCTAGTGCAG	11200 fluorescence intensity (a.u.)
TTAGTGATTTCTTGTCTCCTGATCATCTGTAGTCTGTAGACGGAGTCACCTAGTGCAG	8160 fluorescence intensity (a.u.)
TGATTGTGTTTGTAGACTTGGTTGGTATTGTTGAACGGATCGGAGTCACCTAGTGCAG	11800 fluorescence intensity (a.u.)
TCAACTGTACTGTACTCCACTCGCCGCACACACTGACACACGGAGTCACCTAGTGCAG	11200 fluorescence intensity (a.u.)
GGTTCTTCTGAGCGGGGCCGGGGCGGGGCGGCAGCTGGGGCGGAGTCACCTAGTGCAG	30000 fluorescence intensity (a.u.)
TCCTTTTTTTTGGGTGCTTTTCTTTTGTATAGCACTGTACCGGAGTCACCTAGTGCAG	65500 fluorescence intensity (a.u.)

Sequence	binding signal
CTCCCTCTATCAAAAAAATGTTTGACGCCGTTGACTTTTTCGGAGTCACCTAGTGCAG	25600 fluorescence intensity (a.u.)
ATCCTGATCAGATTCTGAACTCCTTTTCTCTCTGCGCCCACGGAGTCACCTAGTGCAG	8480 fluorescence intensity (a.u.)
GAGGAGAGGCGGGGTGAGACGGGACGGGAGGGTGGCGATGCGGAGTCACCTAGTGCAG	9530 fluorescence intensity (a.u.)
TGCGTTTATTTATACCGTTGTCCTCGCGTACTGTTTTATTCGGAGTCACCTAGTGCAG	19400 fluorescence intensity (a.u.)
AGACGGAGGAGGACAAGGACATAGGGGAGGAGGGGCGAGGCGGAGTCACCTAGTGCAG	9530 fluorescence intensity (a.u.)
CCTCGACCGTCCCCAACCGACGACCCCGTGGTCACGCTCCCGGAGTCACCTAGTGCAG	10900 fluorescence intensity (a.u.)
TTTTTTTTACCGGCCTAGTTGACCACCAACCAAGCAGTACCGGAGTCACCTAGTGCAG	10100 fluorescence intensity (a.u.)
TGCGTCCCTCTTCCTTCATTCTCCTGACGCCTAGGGCCCACGGAGTCACCTAGTGCAG	8280 fluorescence intensity (a.u.)
ATACTTAATTAATCATTCGCTAATGGACCACTCTGTTTTCCGGAGTCACCTAGTGCAG	8430 fluorescence intensity (a.u.)
TCCTTTTCTTTTCTTTTATTTTTTTTTGTTTTTTCCCGTTCGGAGTCACCTAGTGCAG	8300 fluorescence intensity (a.u.)
ATACATTTATTCCTTCTTAGAGTCACTACTCTTCATTGAACGGAGTCACCTAGTGCAG	8060 fluorescence intensity (a.u.)
AATCTGTGGGCAGGGGCGGCGACGTCGGCGGGCGAGGGCTCGGAGTCACCTAGTGCAG	8660 fluorescence intensity (a.u.)
GCGGGGTTGGAGGAGGAGGAGGTGGTGGTGGTGGTGGTGGCGGAGTCACCTAGTGCAG	15300 fluorescence intensity (a.u.)
GATTCATACAATTGTATGGTGTTAACATGGCGATTTTTTGCGGAGTCACCTAGTGCAG	9120 fluorescence intensity (a.u.)
CTGTTTAGATCTCCTAGCAACATTTTACACTCTCTTGCATCGGAGTCACCTAGTGCAG	8740 fluorescence intensity (a.u.)
ACCCTCCACCCGCCACCGCCACCGCCGCCTTCGCCGCCGCCGGAGTCACCTAGTGCAG	9250 fluorescence intensity (a.u.)
ATTTGATGCCGTTGACTTTTTTAAATATGTTTAACCGTTCCGGAGTCACCTAGTGCAG	33000 fluorescence intensity (a.u.)
GACGCGGCGCAGTGCAACCAACAAACCGGGGCGGGCGGGGCGGAGTCACCTAGTGCAG	11800 fluorescence intensity (a.u.)
CCCCGGAAGGGGCGGGGAGGGGAGGGCGGCAGCGGCGCCGCGGAGTCACCTAGTGCAG	18500 fluorescence intensity (a.u.)
CGCCGTTGACTTTTTTAAAAATGTTTGACCGTTCCTCTTACGGAGTCACCTAGTGCAG	20900 fluorescence intensity (a.u.)
TCGTTTTTCTCTTTAGTGTGTGTGTGTTGCGTTTTTGCAACGGAGTCACCTAGTGCAG	10300 fluorescence intensity (a.u.)
ATACCTCTTGTGTATTAATTAAACATTAGTGTTTCTGTTCCGGAGTCACCTAGTGCAG	48000 fluorescence intensity (a.u.)

Sequence	binding signal
TTCTATGTTGTGGTTCTGTGTTTTACACTTCAGTTTTGTTCGGAGTCACCTAGTGCAG	8030 fluorescence intensity (a.u.)
AGATTGCTTTTCTTACAAGGACGACGCTAACAATAACATCCGGAGTCACCTAGTGCAG	9110 fluorescence intensity (a.u.)
TAGGCTATCTTTTGAAGGGAGGGGTTTTTTCATCACCTATCGGAGTCACCTAGTGCAG	17000 fluorescence intensity (a.u.)
AACATTGATGAGAATTGAAATCATTTCGTTGCTCTAATCTCGGAGTCACCTAGTGCAG	8340 fluorescence intensity (a.u.)
CAATGGCTTACGACGAGACGACTCACCTTTGAATTCCACGCGGAGTCACCTAGTGCAG	9460 fluorescence intensity (a.u.)
ACATTAACTAAATGGTGGAGGGCAGGGGTTCGTCTTTCTTCGGAGTCACCTAGTGCAG	13600 fluorescence intensity (a.u.)
GAGACGTTGTATATCTGGTTTTGTGGTTTGGGGATGTTTTCGGAGTCACCTAGTGCAG	20100 fluorescence intensity (a.u.)
AATCGTTTTCTTTCTTGTCTTCAAACTTATTTTCCCGTTTCGGAGTCACCTAGTGCAG	9600 fluorescence intensity (a.u.)
CTCTTTTTTTTTCTTCCACTACGCTCCAAAACTTCTCTCCCGGAGTCACCTAGTGCAG	8790 fluorescence intensity (a.u.)
AATGGTCAAACACGTATTTAAAAAGTCAACGGTGTCAAACCGGAGTCACCTAGTGCAG	14100 fluorescence intensity (a.u.)
TTTTTGTTTTTTAATTGTGGAGTTTGGGAGGAGGAGGGGACGGAGTCACCTAGTGCAG	9870 fluorescence intensity (a.u.)
TCTCAGCGGCCCGAACCTGTCTACGTCGCCCGTGTCTTGTCGGAGTCACCTAGTGCAG	11200 fluorescence intensity (a.u.)
ATCCGTCCGTTTCGTTCCGTACGAACCGCCGGCGTTCAAACGGAGTCACCTAGTGCAG	8580 fluorescence intensity (a.u.)
CCTTGACCGTTCCCAGAAAGGTTGACCGTTGTCCGTCACTCGGAGTCACCTAGTGCAG	9240 fluorescence intensity (a.u.)
GTTTTAAAATGGTTGACACCGTTGACTTTTTAGCACGTGTCGGAGTCACCTAGTGCAG	30100 fluorescence intensity (a.u.)
CCCACCGTTTCCAAATGTTTGACGCCGTTGACTTTTTATCCGGAGTCACCTAGTGCAG	31900 fluorescence intensity (a.u.)
AATACTCCTCTACTCATATTAGTACAATATCACAAACTTACGGAGTCACCTAGTGCAG	8250 fluorescence intensity (a.u.)
CATCCTTCTCCGCGGCCATTTCTTGGAGCAAATCTCATTTCGGAGTCACCTAGTGCAG	8420 fluorescence intensity (a.u.)
ACTGGCTTTGCTATGATCTTTTGCTATCGCCCAACCGTTACGGAGTCACCTAGTGCAG	8690 fluorescence intensity (a.u.)
TCTGTTATATTTACTATCCATACTATACGTGTAAATTTTACGGAGTCACCTAGTGCAG	10200 fluorescence intensity (a.u.)
TTCATGGAACATTCACGTGGATCATTCTCTCTCTCTCTCTCGGAGTCACCTAGTGCAG	8100 fluorescence intensity (a.u.)
CATTTTTCTAATTACAAAGTCCATTTCTTTTTATGTTTTCCGGAGTCACCTAGTGCAG	8830 fluorescence intensity (a.u.)

Sequence	binding signal
TCATCCGGTGCCTGTTGTCTCTTTCTTCTCTCTCACATACCGGAGTCACCTAGTGCAG	16600 fluorescence intensity (a.u.)
GCCGGATCCAGATCTCCACCGCCTCGCCTCGCCGCGCCGCCGGAGTCACCTAGTGCAG	10400 fluorescence intensity (a.u.)
GGTTTAGGCTGTGTTTAGTTCTTTTTTTAATTTTTTTTAACGGAGTCACCTAGTGCAG	16500 fluorescence intensity (a.u.)
CATTTAATCTCCTCGTTACCGCTCAATTAACGCACCGATTCGGAGTCACCTAGTGCAG	8880 fluorescence intensity (a.u.)
AAGAGTACGGGTGGGGATGCTTTGGAGTTCACTCCAACTCCGGAGTCACCTAGTGCAG	10300 fluorescence intensity (a.u.)
CGCTACCGGGTTGACTTTTTCCTATCCGTTTCTGGTCCGGCGGAGTCACCTAGTGCAG	22800 fluorescence intensity (a.u.)
GCATCCTTTTCATTGGCCTTTGCGTGTAATTTGGGGCATGCGGAGTCACCTAGTGCAG	9230 fluorescence intensity (a.u.)
AATTGACTTTTTTATGCTAATTTTCCCTCTAATTACTTGTCGGAGTCACCTAGTGCAG	18400 fluorescence intensity (a.u.)
AACGGTTGCAGCTCTAATTGAGGGCTTTGTTTAGTTCATGCGGAGTCACCTAGTGCAG	8640 fluorescence intensity (a.u.)
ACTAGTGAAGTGTTGCCCGTTGGGTTTGGTGGAGTTTGAACGGAGTCACCTAGTGCAG	8200 fluorescence intensity (a.u.)
TATATATATATATATATATATATTCACAAATTATTTTTCACGGAGTCACCTAGTGCAG	23500 fluorescence intensity (a.u.)
AAACCATGCGGCGCACGAGCCACTCGCACTCGCACTCGCACGGAGTCACCTAGTGCAG	9360 fluorescence intensity (a.u.)
AGTTTGTGTGTGTAGGAAAGTTTTGATGTGATGAAAAAGTCGGAGTCACCTAGTGCAG	8680 fluorescence intensity (a.u.)
CGGGTGGGGATGGGCTGGATCTGGATTGATTGGGAGTGTTCGGAGTCACCTAGTGCAG	15200 fluorescence intensity (a.u.)
ATACTTCCTTTCTGTTTCCAGTGTCTCTCTTCATGCACTCCGGAGTCACCTAGTGCAG	10700 fluorescence intensity (a.u.)
GTCCCGGGCACCGACCACGATCCGTTCCCGCCACACAAACCGGAGTCACCTAGTGCAG	8080 fluorescence intensity (a.u.)
TAAAACGAATGGTCAAACGTTGGTCGAAAAGTCAACGGCGCGGAGTCACCTAGTGCAG	14400 fluorescence intensity (a.u.)
TCAAACCTCGCGACTTCTTCTTCCACCTCTCGCTCCGGGCCGGAGTCACCTAGTGCAG	11800 fluorescence intensity (a.u.)
ATATTGTTGACTTTTTAGCACATGTTTAACCGTTCATCTTCGGAGTCACCTAGTGCAG	19600 fluorescence intensity (a.u.)
